PubChem BioAssay (EPA / NIEHS)
“And” between values parts separate entries of the source, which are not always exact repeats. Equal values may be shown once. A structure can be active in one record and inactive in another. The source made the active and inactive calls. How the source made its calls: active means hit-call score of the fitted dose curve at least 0.9, where 1 is the maximum; inactive means score below 0.9.

Columns and labels:
[1] = read-out: Urokinase-type plasminogen activator receptor (uPAR), PLAUR (gene 5329); test: BSK_4H_uPAR: BioMAP Diversity Plus: 4H Assay for Urokinase-type plasminogen activator receptor (uPAR) Biomarker Activity (AID 2283030); settings: primary human endothelial cells (HUVEC); actives raise or lower the signal
How it was run: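 Primary human umbilical vein endothelial cells were exposed to chemical for 24 h before cell-surface uPAR was quantified by ELISA. Activity was fitted bidirectionally against the DMSO negative control baseline.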

[2] = read-out: Vascular endothelial growth factor receptor 2 (Homo sapiens) (UniProt P35968); test: BSK_4H_VEGFRII: BioMAP Diversity Plus: 4H Assay for Vascular endothelial growth factor receptor 2 (VEGFR2) Biomarker Activity (AID 2283031); settings: primary human endothelial cells (HUVEC); actives raise or lower the signal;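 on AC50: cell-surface VEGFR2 protein level quantified by ELISA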
How it was run: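 Primary human umbilical vein endothelial cells in the BioMAP 4H system were dosed with test chemical, and 24 h later VEGFRII was measured by ELISA. Activity was fitted bidirectionally against DMSO as negative control and baseline.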

[3] = read-out: Human Leukocyte Antigen - DR isotype (HLADR), HLA-DRA (gene 3122); test: BSK_BE3C_HLADR: BioMAP Diversity Plus: BE3C Assay for Human Leukocyte Antigen - DR isotype (HLADR) Biomarker Activity (AID 2283032); settings: primary human bronchial epithelial cells; actives raise or lower the signal
How it was run: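 Signal came from an ELISA for HLA-DR in human bronchial epithelial primary cells harvested 24 h after treatment; gain- and loss-of-signal fitting used DMSO controls as reference.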

[4] = read-out: Vascular cell adhesion molecule 1 (VCAM1), VCAM1 (gene 7412); test: BSK_4H_VCAM1: BioMAP Diversity Plus: 4H Assay for Vascular cell adhesion molecule 1 (VCAM1) Biomarker Activity (AID 2283033); settings: primary human endothelial cells (HUVEC); actives raise or lower the signal;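 on outcome: cell-surface VCAM-1 protein measured by ELISA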
How it was run: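 Endpoint derived from bidirectional fitting against DMSO controls of VCAM-1 ELISA signal in umbilical vein endothelial cells sampled at 24 h following treatment.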

[5] = read-out: Interferon-gamma inducible Protein 10 (IP10), CXCL10 (gene 3627); test: BSK_BE3C_IP10: BioMAP Diversity Plus: BE3C Assay for Interferon-gamma inducible Protein 10 (IP10) Biomarker Activity (AID 2283034); settings: primary human bronchial epithelial cells; actives raise or lower the signal
How it was run: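 Using primary human bronchial epithelial cultures, the assay captures IP-10 by ELISA one day (24 h) after exposure. Parallel SRB staining of total protein flags overt cytotoxicity. Fits run bidirectionally relative to DMSO.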

[6] = read-out: Monokine induced gamma interferon (MIG), CXCL9 (gene 4283); test: BSK_BE3C_MIG: BioMAP Diversity Plus: BE3C Assay for Monokine induced gamma interferon (MIG) Biomarker Activity (AID 2283035); settings: primary human bronchial epithelial cells; actives raise or lower the signal;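 on outcome: MIG protein measured by ELISA in BE3C cultures after 24 h of dosing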
How it was run: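 Primary human bronchial epithelial cells treated for 24 h; MIG levels measured by ELISA, fitted bidirectionally versus DMSO. Parallel SRB total-protein staining assessed cytotoxicity.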

[7] = read-out: Transforming growth factor beta 1 (TGFb1), TGFB1 (gene 7040); test: BSK_BE3C_TGFb1: BioMAP Diversity Plus: BE3C Assay for Transforming growth factor beta 1 (TGFb1) Biomarker Activity (AID 2283036;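 on outcome: TGF-b1 protein level measured by ELISA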); settings: primary human bronchial epithelial cells; actives raise or lower the signal
How it was run: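 In this human primary bronchial epithelial system, an ELISA quantified TGF-b1 one day after dosing. Endpoint changes in either direction were fitted relative to DMSO.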

[8] = read-out: Plasminogen activator inhibitor-1 (PAI1), SERPINE1 (gene 5054); test: BSK_BE3C_PAI1: BioMAP Diversity Plus: BE3C Assay for Plasminogen activator inhibitor-1 (PAI1) Biomarker Activity (AID 2283037); settings: primary human bronchial epithelial cells; actives raise or lower the signal
How it was run: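 PAI-1 biomarker levels in treated human bronchial epithelial cells are determined by ELISA at 24 h. Both increases and decreases relative to DMSO are fitted.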

[9] = read-out: urokinase plasminogen activator (uPA), PLAU (gene 5328); test: BSK_BE3C_uPA: BioMAP Diversity Plus: BE3C Assay for urokinase plasminogen activator (uPA) Biomarker Activity (AID 2283038); settings: primary human bronchial epithelial cells; actives raise or lower the signal;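 on outcome: uPA protein level quantified by ELISA in cell cultures; uPA read one day after compound addition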
How it was run: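 Human primary bronchial epithelial cells were exposed to chemical for 24 h, then uPA levels were measured by ELISA. Responses were fitted bidirectionally against DMSO as negative control and baseline. Parallel SRB staining of total protein gauged overt cytotoxicity.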

[10] = read-out: Urokinase-type plasminogen activator receptor (uPAR), PLAUR (gene 5329); test: BSK_BE3C_uPAR: BioMAP Diversity Plus: BE3C Assay for Urokinase-type plasminogen activator receptor (uPAR) Biomarker Activity (AID 2283039); settings: primary human bronchial epithelial cells; actives raise or lower the signal;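 on outcome: cells exposed to compound for one day before measurement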
How it was run: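 A uPAR ELISA serves as the readout, taken 24 h after treating primary human bronchial epithelial cells. Responses in either direction are fitted against DMSO, which defines baseline activity.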

Row | SMILES | outcome [1] | outcome [2] | outcome [3] | outcome [4] | outcome [5] | outcome [6] | outcome [7] | outcome [8] | outcome [9] | outcome [10] | AC50 [2] | AC50 [3] | AC50 [4] | AC50 [5] | AC50 [8] | AC50 [1] | AC50 [6] | AC50 [7] | AC50 [9] | AC50 [10]
1 | CCCCC(CC)COC(=O)c1ccccc1C(=O)OCC(CC)CCCC (stereo not drawn) | inactive | inactive | inactive | inactive | inactive | inactive | inactive | inactive | inactive | inactive |  |  |  |  |  |  |  |  |  | 
2 | COc1ccc(C(c2ccc(OC)cc2)C(Cl)(Cl)Cl)cc1 | inactive |  |  |  |  | inactive | inactive |  | inactive | inactive | 31.2 µM (active) | 17.4 µM (active) | 25.1 µM (active) | 32.8 µM (active) | 14.3 µM (active) |  |  |  |  | 
3 | CCON=C(CC)C1=C(O)CC(c2c(C)cc(C)cc2C)CC1=O (stereo not drawn) | inactive | inactive | inactive | inactive | inactive | inactive | inactive | inactive | inactive | inactive |  |  |  |  |  |  |  |  |  | 
4 | CCCCNC(=O)OCC#CI |  |  |  |  |  |  |  |  |  |  | 22.9 µM (active) and 32.7 µM (active) | 28.8 µM (active) and 31.2 µM (active) | 25.1 µM (active) and 21.8 µM (active) | 34 µM (active) and 31.1 µM (active) | 30.1 µM (active) | 27.9 µM (active) and 25.8 µM (active) | 37 µM (active) and 31.3 µM (active) | 31.2 µM (active) and 32.1 µM (active) | 32 µM (active) and 30.6 µM (active) | 30 µM (active) and 30.4 µM (active)
5 | CCNc1nc(Cl)nc(NCC)n1 | inactive | inactive | inactive | inactive | inactive | inactive | inactive | inactive | inactive | inactive |  |  |  |  |  |  |  |  |  | 
6 | CCCCOC(=O)c1ccccc1C(=O)OCCCC | inactive | inactive | inactive | inactive | inactive | inactive | inactive | inactive | inactive | inactive |  |  |  |  |  |  |  |  |  | 
7 | O=C(O)c1nc(Cl)ccc1Cl | inactive | inactive | inactive | inactive | inactive | inactive | inactive | inactive | inactive | inactive |  | 28.8 µM (active) |  |  |  |  |  |  |  | 
8 | CC(C)Oc1cc(-n2nc(C(C)(C)C)oc2=O)c(Cl)cc1Cl | inactive |  |  |  |  | inactive | inactive |  |  | inactive | 32.9 µM (active) | 27.4 µM (active) | 28.2 µM (active) | 33.9 µM (active) | 20 µM (active) |  |  |  | 27.6 µM (active) | 
9 | CN(C)C(=S)SSC(=S)N(C)C |  | inactive |  |  |  |  |  |  |  |  |  | 8.69 µM (active) | 29.3 µM (active) | 10.7 µM (active) | 27.1 µM (active) | 26.3 µM (active) | 11.2 µM (active) | 12.9 µM (active) | 7.75 µM (active) | 9.65 µM (active)
10 | CO/C=C(/C(=O)OC)c1ccccc1Oc1cc(Oc2ccccc2C#N)ncn1 | inactive | inactive |  |  |  | inactive | inactive | inactive | inactive | inactive | 21.1 µM (active) | 16.5 µM (active) [middle of 4 runs] |  | 21.1 µM (active) and 26.1 µM (active) | 21.1 µM (active) | 30.4 µM (active) and 30.6 µM (active) and 30.8 µM (active) |  |  |  | 
11 | OC(c1ccc(Cl)cc1)(c1cncnc1)c1ccccc1Cl (stereo not drawn) |  | inactive |  | inactive |  | inactive | inactive | inactive | inactive | inactive |  | 25.9 µM (active) |  | 30.3 µM (active) |  | 18.3 µM (active) |  |  |  | 
12 | COP(N)(=O)SC (stereo not drawn) | inactive | inactive |  | inactive | inactive | inactive | inactive | inactive | inactive | inactive |  | 5.27 µM (active) |  |  |  |  |  |  |  | 
13 | CCOc1cc(Oc2ccc(C(F)(F)F)cc2Cl)ccc1[N+](=O)[O-] | inactive | inactive |  | inactive | inactive | inactive | inactive | inactive | inactive | inactive |  | 9.39 µM (active) |  |  |  |  |  |  |  | 
14 | COC(=O)C=C(C)OP(=O)(OC)OC | inactive | inactive | inactive | inactive | inactive | inactive | inactive | inactive | inactive | inactive |  |  |  |  |  |  |  |  |  | 
15 | C=CC1(C)OC(=O)N(c2cc(Cl)cc(Cl)c2)C1=O (stereo not drawn) | inactive | inactive | inactive | inactive | inactive | inactive | inactive | inactive | inactive | inactive |  |  |  |  |  |  |  |  |  | 
16 | N#Cc1nn(-c2c(Cl)cc(C(F)(F)F)cc2Cl)c(N)c1S(=O)C(F)(F)F (stereo not drawn) |  |  |  |  |  |  | inactive |  | inactive | inactive | 31.7 µM (active) | 14.2 µM (active) | 20 µM (active) | 23.2 µM (active) | 20 µM (active) | 23.2 µM (active) | 28.3 µM (active) |  |  | 
17 | O=C(O)COc1nc(Cl)c(Cl)cc1Cl | inactive | inactive | inactive | inactive | inactive | inactive |  | inactive | inactive | inactive |  |  |  |  |  |  |  | 0.245 µM (active) |  | 
